Test results reported in ChEMBL document CHEMBL1961873, “Compounds: GSK PKIS; Assays: Nanosyn kinase panel” (2012).

How the values were obtained:
[1] = biological target: Glycogen synthase kinase-3 beta (Homo sapiens) (UniProt P49841); details: at 1 µM;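 further: reported values are mean percent inhibition of GSK3B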
[2] = biological target: Homeodomain-interacting protein kinase 1 (Homo sapiens) (UniProt Q86Z02); details: at 0.1 µM
[3] = biological target: Homeodomain-interacting protein kinase 1 (Homo sapiens) (UniProt Q86Z02); details: at 1 µM
[4] = biological target: T1, Homeodomain-interacting protein kinase 4 (Homo sapiens) (UniProt Q8NE63); details: at 0.1 µM
T1 sequence (whole entry): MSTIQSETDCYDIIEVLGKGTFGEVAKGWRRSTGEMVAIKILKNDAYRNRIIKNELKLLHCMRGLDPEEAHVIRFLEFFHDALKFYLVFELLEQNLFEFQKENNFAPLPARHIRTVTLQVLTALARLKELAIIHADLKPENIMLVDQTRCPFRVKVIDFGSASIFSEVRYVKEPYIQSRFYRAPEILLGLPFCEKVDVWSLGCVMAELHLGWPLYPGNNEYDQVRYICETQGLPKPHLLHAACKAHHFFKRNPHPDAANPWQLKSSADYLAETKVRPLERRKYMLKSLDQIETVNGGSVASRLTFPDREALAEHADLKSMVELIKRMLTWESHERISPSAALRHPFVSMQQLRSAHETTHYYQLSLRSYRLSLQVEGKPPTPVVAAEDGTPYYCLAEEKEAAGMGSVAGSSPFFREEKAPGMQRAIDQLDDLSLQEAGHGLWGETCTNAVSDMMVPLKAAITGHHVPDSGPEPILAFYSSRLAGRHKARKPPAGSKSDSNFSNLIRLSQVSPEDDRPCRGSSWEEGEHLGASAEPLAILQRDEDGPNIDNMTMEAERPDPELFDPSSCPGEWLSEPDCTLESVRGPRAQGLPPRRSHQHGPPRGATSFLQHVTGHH

[5] = biological target: T1, Homeodomain-interacting protein kinase 4 (Homo sapiens); details: at 1 µM
[6] = biological target: Mitogen-activated protein kinase 9 (Homo sapiens) (UniProt P45984); details: at 0.1 µM
Chain of Mitogen-activated protein kinase 9 (Homo sapiens) (P45984 whole entry, looked up): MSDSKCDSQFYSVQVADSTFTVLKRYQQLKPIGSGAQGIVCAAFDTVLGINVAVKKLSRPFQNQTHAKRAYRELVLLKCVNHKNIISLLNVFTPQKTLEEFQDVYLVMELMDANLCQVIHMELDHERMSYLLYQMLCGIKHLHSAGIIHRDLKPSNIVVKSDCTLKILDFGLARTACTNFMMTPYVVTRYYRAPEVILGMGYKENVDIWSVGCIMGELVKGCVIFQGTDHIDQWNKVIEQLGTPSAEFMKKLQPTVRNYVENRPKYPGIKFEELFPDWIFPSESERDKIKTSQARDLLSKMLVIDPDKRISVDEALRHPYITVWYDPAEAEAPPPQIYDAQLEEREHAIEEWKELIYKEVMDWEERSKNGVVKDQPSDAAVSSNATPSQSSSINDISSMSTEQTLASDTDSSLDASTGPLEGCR

[7] = biological target: Mitogen-activated protein kinase 9 (Homo sapiens) (UniProt P45984); details: at 1 µM
[8] = biological target: Mitogen-activated protein kinase 1 (Homo sapiens) (UniProt P28482); details: at 0.1 µM
Chain of Mitogen-activated protein kinase 1 (Homo sapiens) (P28482 whole entry): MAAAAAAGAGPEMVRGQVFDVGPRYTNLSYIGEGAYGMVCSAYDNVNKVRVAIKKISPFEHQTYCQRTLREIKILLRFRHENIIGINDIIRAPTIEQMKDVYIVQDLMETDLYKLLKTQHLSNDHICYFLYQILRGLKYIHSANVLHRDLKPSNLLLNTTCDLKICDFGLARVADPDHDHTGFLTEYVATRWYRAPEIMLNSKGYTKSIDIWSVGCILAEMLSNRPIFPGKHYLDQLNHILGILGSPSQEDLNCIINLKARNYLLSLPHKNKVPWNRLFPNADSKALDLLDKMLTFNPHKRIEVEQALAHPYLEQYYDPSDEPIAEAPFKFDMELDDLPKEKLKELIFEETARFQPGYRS

[9] = biological target: Mitogen-activated protein kinase 1 (Homo sapiens) (UniProt P28482); details: at 1 µM
[10] = biological target: Mitogen-activated protein kinase 3 (Homo sapiens) (UniProt P27361); details: at 0.1 µM
Chain of Mitogen-activated protein kinase 3 (Homo sapiens) (P27361 whole entry): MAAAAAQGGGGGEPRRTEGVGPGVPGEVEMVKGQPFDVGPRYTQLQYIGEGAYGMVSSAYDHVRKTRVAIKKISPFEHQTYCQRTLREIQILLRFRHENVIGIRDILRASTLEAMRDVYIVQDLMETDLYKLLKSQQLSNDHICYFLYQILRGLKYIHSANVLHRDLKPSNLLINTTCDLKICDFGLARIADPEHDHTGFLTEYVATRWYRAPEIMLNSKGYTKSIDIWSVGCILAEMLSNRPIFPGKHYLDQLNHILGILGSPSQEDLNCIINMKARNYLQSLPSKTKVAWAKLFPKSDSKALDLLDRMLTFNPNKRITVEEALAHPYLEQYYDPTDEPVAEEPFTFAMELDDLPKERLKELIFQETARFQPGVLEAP

[11] = biological target: Mitogen-activated protein kinase 3 (Homo sapiens) (UniProt P27361); details: at 1 µM
[12] = biological target: SRSF protein kinase 3 (Homo sapiens) (UniProt Q9UPE1); details: at 0.1 µM
Chain of SRSF protein kinase 3 (Homo sapiens) (Q9UPE1 whole entry): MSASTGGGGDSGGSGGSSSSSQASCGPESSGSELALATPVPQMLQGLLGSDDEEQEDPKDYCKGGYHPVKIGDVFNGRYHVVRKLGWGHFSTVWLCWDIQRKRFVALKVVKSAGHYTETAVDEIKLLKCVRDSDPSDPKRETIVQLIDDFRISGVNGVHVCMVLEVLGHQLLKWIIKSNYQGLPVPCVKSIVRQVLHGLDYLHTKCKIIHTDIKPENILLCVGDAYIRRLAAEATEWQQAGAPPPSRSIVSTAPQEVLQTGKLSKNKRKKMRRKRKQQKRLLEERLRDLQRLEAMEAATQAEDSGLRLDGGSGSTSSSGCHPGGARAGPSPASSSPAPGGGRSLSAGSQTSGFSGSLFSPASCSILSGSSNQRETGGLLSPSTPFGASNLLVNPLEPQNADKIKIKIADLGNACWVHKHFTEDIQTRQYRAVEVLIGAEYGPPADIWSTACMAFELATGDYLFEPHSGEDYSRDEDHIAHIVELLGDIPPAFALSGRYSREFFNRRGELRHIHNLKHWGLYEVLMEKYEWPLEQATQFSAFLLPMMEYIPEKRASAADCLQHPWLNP

[13] = biological target: SRSF protein kinase 3 (Homo sapiens) (UniProt Q9UPE1); details: at 1 µM
[14] = biological target: Mitogen-activated protein kinase 14 (Homo sapiens) (UniProt Q16539); details: at 0.1 µM
Chain of Mitogen-activated protein kinase 14 (Homo sapiens) (Q16539 whole entry): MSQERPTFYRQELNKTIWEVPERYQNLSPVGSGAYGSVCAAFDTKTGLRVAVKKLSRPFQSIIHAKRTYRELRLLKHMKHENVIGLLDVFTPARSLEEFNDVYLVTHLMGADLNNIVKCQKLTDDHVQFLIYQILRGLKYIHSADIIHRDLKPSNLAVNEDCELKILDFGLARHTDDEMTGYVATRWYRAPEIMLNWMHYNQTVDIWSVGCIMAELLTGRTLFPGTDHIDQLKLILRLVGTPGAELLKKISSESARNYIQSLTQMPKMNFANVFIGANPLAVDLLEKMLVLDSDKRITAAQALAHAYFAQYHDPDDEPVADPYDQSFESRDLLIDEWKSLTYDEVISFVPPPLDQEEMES

[15] = biological target: Mitogen-activated protein kinase 14 (Homo sapiens) (UniProt Q16539); details: at 1 µM
[16] = biological target: Mitogen-activated protein kinase 11 (Homo sapiens) (UniProt Q15759); details: at 0.1 µM
Chain of Mitogen-activated protein kinase 11 (Homo sapiens) (Q15759 whole entry): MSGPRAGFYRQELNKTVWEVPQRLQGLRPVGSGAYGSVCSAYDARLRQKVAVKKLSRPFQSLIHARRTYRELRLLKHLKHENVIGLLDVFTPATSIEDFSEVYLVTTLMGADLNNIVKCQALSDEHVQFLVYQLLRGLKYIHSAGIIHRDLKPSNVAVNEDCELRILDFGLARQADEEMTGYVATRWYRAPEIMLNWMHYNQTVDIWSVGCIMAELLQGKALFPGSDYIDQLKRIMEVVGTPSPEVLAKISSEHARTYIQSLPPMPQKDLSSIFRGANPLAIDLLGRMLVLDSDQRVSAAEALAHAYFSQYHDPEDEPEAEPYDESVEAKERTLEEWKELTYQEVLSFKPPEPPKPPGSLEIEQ

[17] = biological target: Mitogen-activated protein kinase 11 (Homo sapiens) (UniProt Q15759); details: at 1 µM
[18] = biological target: T2, Mitogen-activated protein kinase 13 (Homo sapiens) (UniProt O15264); details: at 0.1 µM
T2 sequence (whole entry): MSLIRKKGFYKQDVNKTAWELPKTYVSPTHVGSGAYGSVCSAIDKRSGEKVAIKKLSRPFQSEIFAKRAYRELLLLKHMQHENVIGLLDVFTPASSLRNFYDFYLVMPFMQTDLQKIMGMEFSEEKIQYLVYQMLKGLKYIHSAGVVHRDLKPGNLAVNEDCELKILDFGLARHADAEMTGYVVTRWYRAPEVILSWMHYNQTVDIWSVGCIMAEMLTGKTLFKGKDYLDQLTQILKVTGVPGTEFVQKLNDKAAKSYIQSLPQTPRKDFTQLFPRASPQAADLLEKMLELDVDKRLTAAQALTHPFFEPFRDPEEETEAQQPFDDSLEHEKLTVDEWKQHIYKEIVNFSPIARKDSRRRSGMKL

[19] = biological target: T2, Mitogen-activated protein kinase 13 (Homo sapiens); details: at 1 µM
[20] = biological target: T3, Mitogen-activated protein kinase 12 (Homo sapiens) (UniProt P53778); details: at 0.1 µM
T3 sequence (whole entry): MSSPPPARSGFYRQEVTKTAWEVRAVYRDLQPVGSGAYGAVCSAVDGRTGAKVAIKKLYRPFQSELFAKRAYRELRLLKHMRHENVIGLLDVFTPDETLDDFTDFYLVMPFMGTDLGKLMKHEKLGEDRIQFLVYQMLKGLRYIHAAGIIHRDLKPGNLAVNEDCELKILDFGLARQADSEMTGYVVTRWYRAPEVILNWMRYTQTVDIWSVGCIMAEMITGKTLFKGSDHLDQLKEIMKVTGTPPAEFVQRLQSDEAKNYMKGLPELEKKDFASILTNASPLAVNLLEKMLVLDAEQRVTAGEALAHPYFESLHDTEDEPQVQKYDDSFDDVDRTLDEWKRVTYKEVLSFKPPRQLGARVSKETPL

Chain of Homeodomain-interacting protein kinase 1 (Homo sapiens) (Q86Z02 whole entry, looked up): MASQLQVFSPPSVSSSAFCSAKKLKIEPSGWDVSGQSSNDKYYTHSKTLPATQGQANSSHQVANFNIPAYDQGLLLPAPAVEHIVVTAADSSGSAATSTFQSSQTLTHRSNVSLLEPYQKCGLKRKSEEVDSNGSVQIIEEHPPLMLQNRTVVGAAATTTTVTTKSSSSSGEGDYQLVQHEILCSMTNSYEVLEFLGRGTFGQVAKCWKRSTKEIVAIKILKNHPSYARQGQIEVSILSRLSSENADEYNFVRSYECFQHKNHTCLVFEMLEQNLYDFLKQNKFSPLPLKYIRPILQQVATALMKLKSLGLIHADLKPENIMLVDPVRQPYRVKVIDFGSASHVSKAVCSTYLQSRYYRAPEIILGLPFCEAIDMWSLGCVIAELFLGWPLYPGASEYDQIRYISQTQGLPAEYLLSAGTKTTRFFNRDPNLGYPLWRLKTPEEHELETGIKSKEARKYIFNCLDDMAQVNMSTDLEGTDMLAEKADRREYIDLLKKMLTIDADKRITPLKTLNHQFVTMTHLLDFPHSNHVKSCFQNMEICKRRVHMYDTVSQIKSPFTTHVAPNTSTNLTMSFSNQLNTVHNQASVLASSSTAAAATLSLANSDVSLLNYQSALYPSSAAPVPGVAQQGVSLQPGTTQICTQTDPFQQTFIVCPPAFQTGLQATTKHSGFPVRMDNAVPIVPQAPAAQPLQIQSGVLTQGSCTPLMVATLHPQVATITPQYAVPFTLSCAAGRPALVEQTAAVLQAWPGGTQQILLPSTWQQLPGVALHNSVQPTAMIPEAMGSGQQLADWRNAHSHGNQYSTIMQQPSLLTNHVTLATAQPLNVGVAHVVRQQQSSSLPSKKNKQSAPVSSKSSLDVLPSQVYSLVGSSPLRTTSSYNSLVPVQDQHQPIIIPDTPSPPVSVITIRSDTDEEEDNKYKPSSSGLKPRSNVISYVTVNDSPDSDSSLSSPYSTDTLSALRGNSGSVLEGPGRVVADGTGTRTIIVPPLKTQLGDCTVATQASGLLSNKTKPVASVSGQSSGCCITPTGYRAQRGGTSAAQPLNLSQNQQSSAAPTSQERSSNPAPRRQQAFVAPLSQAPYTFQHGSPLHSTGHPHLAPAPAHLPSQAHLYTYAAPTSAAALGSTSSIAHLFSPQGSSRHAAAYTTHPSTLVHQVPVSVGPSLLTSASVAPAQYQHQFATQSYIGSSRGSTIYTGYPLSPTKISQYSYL
Chain of Glycogen synthase kinase-3 beta (Homo sapiens) (P49841 whole entry, looked up): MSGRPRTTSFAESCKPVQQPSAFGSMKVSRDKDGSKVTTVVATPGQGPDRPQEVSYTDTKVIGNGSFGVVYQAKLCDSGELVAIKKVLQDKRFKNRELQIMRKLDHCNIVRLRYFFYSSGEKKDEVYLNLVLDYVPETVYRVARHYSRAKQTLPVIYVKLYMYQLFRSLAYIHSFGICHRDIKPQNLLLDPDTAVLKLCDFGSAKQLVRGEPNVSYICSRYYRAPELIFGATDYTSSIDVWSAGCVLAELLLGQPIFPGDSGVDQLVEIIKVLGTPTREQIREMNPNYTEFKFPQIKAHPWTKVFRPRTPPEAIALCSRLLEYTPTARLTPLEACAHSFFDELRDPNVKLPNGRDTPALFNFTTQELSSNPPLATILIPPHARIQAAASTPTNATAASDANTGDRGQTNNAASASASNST

| SMILES | inhibition [1] [%] | inhibition [2] [%] | inhibition [3] [%] | inhibition [4] [%] | inhibition [5] [%] | inhibition [6] [%] | inhibition [7] [%] | inhibition [8] [%] | inhibition [9] [%] | inhibition [10] [%] | inhibition [11] [%] | inhibition [12] [%] | inhibition [13] [%] | inhibition [14] [%] | inhibition [15] [%] | inhibition [16] [%] | inhibition [17] [%] | inhibition [18] [%] | inhibition [19] [%] | inhibition [20] [%] |
| --- | --- | --- | --- | --- | --- | --- | --- | --- | --- | --- | --- | --- | --- | --- | --- | --- | --- | --- | --- | --- |
| COC(=O)Nc1nc2cc(Oc3ccc(NC(=O)Nc4ccccc4)cc3)ccc2[nH]1 | 8.21 | 0.47 | 2.14 | 3.11 | 2.22 | 3.28 | 3 | 4.54 | 2.22 | 4.71 | 4.97 | -2.65 | 1.09 | 1.53 | 6.62 | 3.05 | 8.13 | -0.27 | 1.34 | 3.43 |
| OCCCNc1nccc(-c2c(-c3ccc(F)cc3)nn3cc(C(F)(F)F)ccc23)n1 | 31.2 | -0.49 | 3.61 | 3.13 | 6.59 | 14.8 | 59.7 | 1.24 | 7.07 | 1.68 | 5.6 | 1.09 | 3.54 | 64.4 | 91 | 22.7 | 68.7 | 4.11 | 3.39 | 3.46 |
| CNC(=O)c1ncccc1Nc1nc(Nc2cc3c(cc2OC)CCCN3C(=O)CN(C)C)nc2[nH]ccc12 | 14.6 | 3.08 | 22.2 | 3.67 | 13.5 | 3.07 | 9.19 | 3.01 | 6.21 | 2.44 | 1.38 | 0.37 | 0.84 | 4.75 | 8.76 | 4.41 | 4.4 | 8.55 | 5.64 | 1.94 |
| COc1ccc2ncn(-c3cc(O[C@H](C)c4ccccc4C(F)(F)F)c(C(N)=O)s3)c2c1 | 4.75 | -2.12 | 2.1 | -0.89 | 3.28 | 0.32 | -1.29 | -1.88 | -0.49 | -0.86 | 0.26 | -1.14 | -0.79 | -5.71 | 0.3 | -0.35 | 0.3 | -0.27 | -1.08 | 0.21 |
| NS(=O)(=O)c1cccc(N/C=C2\C(=O)Nc3ccccc32)c1 | 19.7 | -0.03 | 2.88 | 0.43 | 4.51 | 7.2 | 10.9 | 2.99 | 4.54 | 1.72 | 1.27 | -0.21 | 0.27 | 7.96 | 13.5 | 6.33 | 9.54 | 1.07 | 5.02 | 1.32 |
| Fc1ccc(Nc2nccc(-c3c(-c4ccc(C(F)(F)F)cc4)nn4ncccc34)n2)cc1F | 3.82 | 0.15 | 4.43 | 0.47 | 3.47 | 1.98 | 3.63 | 3.91 | 4.05 | 1.81 | -0.07 | 0.64 | 0.08 | 1.53 | 8.46 | 1.28 | 3.29 | -4.93 | 4.25 | 5.22 |
| NS(=O)(=O)c1ccc(N/N=C2\C(=O)Nc3cccc(CCc4ccncc4)c32)cc1 | 56.4 | -0.6 | 2.62 | 0.72 | 1.64 | -0.3 | 1.61 | 0.92 | 0.88 | -0.55 | -1.26 | -1.55 | -0.36 | 1.13 | 0.21 | 1.91 | 3.6 | 0.17 | -0.27 | 0.4 |
| CS(=O)(=O)CCNCc1ccoc1-c1ccc2ncnc(Nc3ccc(OCc4ccccc4)cc3)c2c1 | 4.28 | -3.84 | 0.14 | 0.57 | 2.87 | 1.1 | 1.84 | 0.72 | 2.14 | 0.52 | 1.25 | -1.87 | -1.49 | 2.69 | 0.9 | 2.25 | 1.9 | 0.46 | -0.76 | 0.71 |
| CCOc1ccc2c(-c3ccnc(Nc4cc(OC)cc(C(F)(F)F)c4)n3)cnn2n1 | 28 | 20.1 | 61.9 | 4.81 | 24.3 | 1.36 | 5.36 | 0.19 | 0.63 | 0.36 | 2.27 | -0.03 | -0.23 | 8.65 | 2.85 | -0.59 | 1.71 | 0.55 | 2.07 | 3.42 |
| CC1=C(C(=O)Nc2ccc3[nH]nc(C)c3c2)C(c2ccc(C(F)(F)F)cc2)CC(=O)N1 (stereo not given) | 10.3 | 3.11 | 7.43 | 3.59 | 7.18 | 2.4 | 3.81 | 6.06 | 35.1 | 3.88 | 19.7 | 1.18 | -0.95 | 1.31 | 5.28 | -0.15 | 0.38 | 1.19 | 6.03 | -4.7 |
| CCN1CCC(C(=O)Nc2n[nH]c3nnc(-c4cccc(F)c4F)cc23)CC1 | 88.7 | -1.08 | 2.33 | 0.85 | 4.09 | -0.81 | 1.88 | -0.1 | 0.83 | -2.77 | -0.23 | -0.64 | -0.52 | -0.33 | -0.72 | 0.08 | 0.51 | -1.52 | -2.25 | -0.79 |
| CS(=O)(=O)Nc1ccc(-c2ccc3c(NC(=O)C4CC4)n[nH]c3c2)cc1 | 5.37 | -0.91 | 5.67 | 0.27 | 5.43 | 2.01 | 3.22 | 4.95 | 1.75 | 2.3 | 3.17 | 1.14 | -1.76 | 2.35 | 7.21 | 1.53 | 0.3 | 3.39 | 4.07 | 1.3 |
| CCCNc1cccc(-n2ncc3c(N/N=C/c4ccncc4)ncnc32)c1 | 68.7 | 2.78 | 13.5 | 4.71 | 27.7 | -0.25 | 6.14 | 1.61 | 1.54 | 1.28 | 3.62 | -0.81 | 0.97 | 1.81 | 7.62 | 4.76 | 25.5 | 0.94 | 3.1 | 0.51 |
